# Test results from ChEMBL document CHEMBL4513216, “Probing the Open Global Health Chemical Diversity Library for Multistage-Active Starting Points for Next-Generation Antimalarials” (ACS Infect Dis, 2020).
# Out of some 68,000 compounds screened, about 2,700 (4%) showed an effect of 50% or more. This is one part of a sample in which strong results are shown more often than they occur.
# Tested on: Plasmodium berghei
# Experiment: Screen against P. berghei liver stage (PbLuc), transformed with Luciferase, at 2uM
# Type: functional, HepG2
# Settings: tested at 2 uM
row,Structure (SMILES),INHIBITION
1,O=C(CCC1CCCC1)NCCn1nc(C2CCNC2)c2nccnc21 (centres undefined),26.52%
2,Cn1cnc2c1C(COCC1CCOCC1)CN(C(=O)c1ccco1)C2 (centres undefined),-39.19%
3,CCCn1nnnc1CN(c1ccc(N2CCOCC2)cc1)C(C)C,36.28%
4,Cc1c(C2CC2)n[nH]c1NC(=O)C1CCCN(C(=O)NCC(C)C)C1 (centres undefined),-7.81%
5,O=C(NCCN1CCOCC1)c1ccc(-c2ccccc2)[nH]c1=O,40.47%
6,O=C(N1CCCC(n2cncn2)C1)C1(c2ccccc2F)CCCC1 (centres undefined),-15.28%
7,Cc1noc2nc(C3CC3)c(Cl)c(C(=O)O)c12,-7.81%
8,CC(C)C1CN(Cc2nccn2C(C)C)CCC(=O)N1CC1CC1 (centres undefined),-17.17%
9,Cc1nc(CCCNC(=O)C2CC(=O)N(C(C)(C)C)C2)sc1C (centres undefined),13.87%
10,CC(C)N1CCC(N(C)c2ccnc(N(C)C)n2)CC1,69.67%
11,c1cc(-c2nnn3c2COC(CNCC2CCOCC2)C3)ccn1 (centres undefined),86.79%
12,COC(=O)c1ncccc1N1CCCCC1,-18.04%
13,Cn1cnc2c1CCN(CCCOc1ccc(S(C)(=O)=O)cc1)C2,72.05%
14,Cc1c(C(C)NC2CSCCSC2)cnn1-c1ccc(F)cc1F (centres undefined),81.59%
15,NC1CC(C(F)(F)F)=NC=C1c1ccc(Cl)cc1 (centres undefined),-19.36%
16,CC(C)N1CCOC(CC(=O)N2CCCN(Cc3ccncc3)CC2)C1 (centres undefined),18.22%
17,CCOCCCNC(=O)C1(C)CCC(=O)N1Cc1ccccc1F (centres undefined),15.96%
18,Fc1ccccc1C1(CNC2CCOC3(CCOCC3)C2)CCCC1 (centres undefined),-27.61%
19,NC(=O)C1CCN(C(=O)c2cccn2Cc2cccs2)CC1,3.97%
20,CC(C)(C)CC(=O)N[C@@H]1CO[C@H](CNC(=O)c2ccncc2)[C@H]1O,17.9%
21,CC(=O)c1cccc(NC(=O)CCn2nc(-c3cccs3)oc2=O)c1,15.28%
22,O=C(Cc1ccccc1)N1CCOC(c2nc(-c3ncccn3)no2)C1 (centres undefined),0.18%
23,CC(C)C(C)NC(=O)CCN1C(=O)CCc2cc(F)ccc21 (centres undefined),31.16%
24,CN(C)C[C@@H]1CN(C2CCN(c3ccccc3Cl)CC2)C[C@@H]1CO,32.26%
25,CCN(CC)C(=O)C1CCCN(CC(=O)Nc2c(C)nn(CC)c2C)C1 (centres undefined),23.58%
26,COc1ccc(C[C@H]2CN(Cc3ccoc3)CC[C@H]2OC)cc1,10.71%
27,O=C(NCc1cc(-c2ccccc2)no1)NCC1CCCO1 (centres undefined),-3.26%

row,Structure (SMILES),INHIBITION
1,CN(Cc1ccc(Cl)s1)C(=O)NCCC(=O)N1CCCCCC1,-12.84%
2,COc1cc(NC(=O)NCc2ccccn2)cc(OC)c1,52.08%
3,CC(C)NC(=O)N1C[C@@H]2C[C@H](C(=O)N3CCCC3)[C@H](C1)O2,-17.24%
4,Nc1nc(NCCO)cc(N2CCc3c([nH]c4ccccc34)C2)n1,-14.75%
5,COc1ccc(C(=O)C2CCCN(Cc3cc(C)n[nH]3)C2)c(OC)c1 (centres undefined),15.08%
6,CN(Cc1cnn(C)c1)C1CCCN(Cc2noc(C3CC3)n2)C1 (centres undefined),22.75%
7,CC(C)(C)n1nc(C(=O)NC2CCN(CC(N)=O)CC2)cc1C1CC1,52.74%
8,Cc1cccc(C(=O)N2CCO[C@H]3[C@H](OCCN(C)C)CC[C@@H]32)n1,19.98%
9,CS(=O)(=O)N1CCC2(CCCN(CCCc3ccccc3)C2=O)C1 (centres undefined),-57.67%
10,CSc1ccc(C(=O)C2CCCN(C(=O)CCn3cnnn3)C2)cc1 (centres undefined),35.13%
11,O=C([C@H]1C[C@H]2OCC[C@H]2N(C(=O)c2ccncc2)C1)N1CCCCO1,-34.26%
12,O=C(COc1ccc(Cl)cc1)N1CCOCC1c1ncon1 (centres undefined),-29.5%
13,COc1cc(N2CCC3(CC2)CC(N2CCOCC2)C3)ncn1,52.36%
14,Cc1noc2nc(C3CCCN(Cc4ccncc4)C3)cc(C(F)F)c12 (centres undefined),63.66%
15,CCc1noc(CN(CC(=O)N2CCCCC2)c2ccc(C)cc2)n1,38.67%
16,CS(=O)(=O)N1CCCC12CCCN(C(=O)c1ccno1)C2 (centres undefined),7.3%
17,CN(Cc1cnc(N)nc1)C(=O)c1coc(COc2ccccc2)n1,-31.73%
18,Cc1ccc(C2COCCN2C(=O)c2cccc(N(C)C)c2)o1 (centres undefined),43.34%
19,CCc1ccc(CN(C)c2ccc(-c3nc(COC)no3)cn2)nc1,10.65%
20,CCS(=O)(=O)N(C)c1ccc(C(=O)N2CCCC(C)C2)cc1 (centres undefined),62.77%
21,CC(O)(CN1CCN(CCO)CC1)c1cccc(C(F)(F)F)c1 (centres undefined),-27.62%
22,CNC(=O)C1(CCCc2ccncc2)CCCN1 (centres undefined),-0.51%
23,CC1CCN(S(=O)(=O)N2CCC(Oc3cnccn3)CC2)CC1,52.82%
24,CN(C)C(=O)COC1COC2(CCN(c3cnccn3)CC2)C1 (centres undefined),-16.53%
25,Cc1ccccc1OCC(O)CN1CCC(Cn2cccn2)CC1 (centres undefined),33.22%
26,CSC1(CNC(=O)NC(C)c2ccc(F)c(F)c2)CCOCC1 (centres undefined),-90.61%
27,O=C(c1cc(CC2(NCc3ccccc3)COC2)no1)N1CCCCC1,56.76%
